# TRPV1 potentiator: enhances activation of the human vanilloid receptor TRPV1; Q8NER1; TRPV1-expressing cells, Fluo-8 calcium influx, capsaicin EC20 potentiation; potentiation, % at 8.33 µM; actives 0.02% (n = 320,000); AID 540277; in the data active means potentiation above about 80%; inconclusive means between about 30% and that limit; further: 0% is about no effect
# Target sequence (Q8NER1 whole entry, looked up): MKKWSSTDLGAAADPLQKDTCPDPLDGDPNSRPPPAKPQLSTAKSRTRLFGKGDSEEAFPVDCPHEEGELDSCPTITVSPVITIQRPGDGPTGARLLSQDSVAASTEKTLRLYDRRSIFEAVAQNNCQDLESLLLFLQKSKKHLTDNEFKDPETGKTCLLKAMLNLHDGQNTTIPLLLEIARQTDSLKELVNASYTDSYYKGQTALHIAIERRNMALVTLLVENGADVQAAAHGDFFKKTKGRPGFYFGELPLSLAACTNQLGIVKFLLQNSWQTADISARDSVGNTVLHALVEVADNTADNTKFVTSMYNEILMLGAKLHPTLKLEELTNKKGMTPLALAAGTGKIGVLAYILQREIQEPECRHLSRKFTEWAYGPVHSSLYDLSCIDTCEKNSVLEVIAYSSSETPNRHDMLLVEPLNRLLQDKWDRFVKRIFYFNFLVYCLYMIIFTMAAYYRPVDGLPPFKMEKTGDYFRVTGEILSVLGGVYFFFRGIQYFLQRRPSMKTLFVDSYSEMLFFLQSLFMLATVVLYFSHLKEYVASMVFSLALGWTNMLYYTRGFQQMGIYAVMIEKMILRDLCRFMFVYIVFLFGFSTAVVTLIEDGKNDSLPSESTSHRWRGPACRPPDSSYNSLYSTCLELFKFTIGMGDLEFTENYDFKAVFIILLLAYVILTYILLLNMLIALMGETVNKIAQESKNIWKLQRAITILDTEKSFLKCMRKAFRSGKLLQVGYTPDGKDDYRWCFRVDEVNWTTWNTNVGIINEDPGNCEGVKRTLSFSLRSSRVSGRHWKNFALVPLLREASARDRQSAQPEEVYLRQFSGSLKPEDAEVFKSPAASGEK
#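 Fluo-8 calcium influx in TRPV1-expressing cells, kinetic read (ex 480/em 520 nm). Compound added and read 3 min for agonist activity, followed by capsaicin at EC20 final and 2 min further read for enhancement.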
# Giardia kill: kills Giardia lamblia. Giardia lamblia trophozoite viability. activity change, % at 7.66 µM, hits read low. actives 0.15% (n = 340,000); in the data active means activity change below about -80%; inconclusive means between about -30% and that limit;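 further: parasites exposed to compound for two days anaerobically before the ATP read; on the % scale 0 is the no-effect control and ±100 the full control effect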
#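 Trophozoites 100 cells/well + cpd; 48 hrs, 37 deg C, anaerobic. ATPLite 1-Step added, 15-30 min RT, luminescence read (ATP-based viability).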
# ELG1 DNA repair: inhibitors of ELG1-dependent DNA repair in HEK293T cells; HEK293T ELG1-luciferase reporter, luminescence, 16 h; DNA damage induced by 5-fluorouridine; Potency, µM (titrated, usually from 46.1 µM), for the others: at the top dose activity change, negative = inhibition, most hits filed as inhibitors; actives 2.3% (n = 330,000); AID 504467; further: potency means the concentration at half of the fitted maximal effect; on the % scale 0 is the no-effect control and ±100 the full control effect; nearly all actives have a fitted effect of over 55% in size
#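 In this reporter screen, reduction of luminescence relative to DMSO vehicle indicated activity. Compounds and 5-fluorouridine were added together to 2,000 cells per well, incubated for 16 hr at 37 °C, then developed with ONE-Glo.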
# TRPV1 agonist: activates the human vanilloid receptor TRPV1 | Q8NER1 | TRPV1-expressing cells, Fluo-8 calcium influx, agonist mode | activation, % at 8.33 µM | AID 540275 | actives 0.19% (n = 320,000); in the data active means activation above about 80%; inconclusive means between about 30% and that limit; further: 0% is about no effect
#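 TRPV1-expressing cells were cultured overnight at 35.5C and loaded with Fluo-8 calcium dye for 40 to 90 min at room temperature. After a 10 s baseline, compound was added and calcium influx was read kinetically for 3 min (ex 480/em 520 nm).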
# FUS suppressor: rescues growth of FUS-expressing yeast; S. cerevisiae FUS-expressing, growth rescue, OD600, 24 h; Potency, µM (top dose mostly 76.6 µM), usual class: activators; actives 0.24% (n = 390,000);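 further: potency means the concentration at half of the fitted maximal effect; plate controls were DMSO vehicle for no effect and reference control for full effect; nearly all actives have a fitted effect of over 55% in size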
#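 S. cerevisiae expressing FUS from galactose induction served as the toxicity model. Growth after 24hr at 30C, read as absorbance at 600 nm, indicates suppression of toxicity; compounds dosed at several concentrations.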
# * marks the source's active call; other numbers are inactive results; i = inactive; ? = inconclusive; / = no result shown. This is a sample that favours compounds with a hit; in the whole collection about 2.3% have one here. Unless noted, the call rests on the fitted dose curve; in most records, active means well fitted curve in the direction sought with a large enough effect; inconclusive means small, poorly fitted or top-dose-only effect, or another doubt; inactive means no such curve, though single readings can be large; an effect the other way counts as inactive or inconclusive.
SMILES,TRPV1 potentiator,Giardia kill,ELG1 DNA repair,TRPV1 agonist,FUS suppressor
COc1c(C)cc(C(=O)C2CCCN(C(=O)c3cccc(-n4cccn4)c3)C2)cc1C (configuration not stated),-7,6,23µM*,17,i
COc1ccc(Cl)cc1C(=O)Nc1ccccc1N1CCN(C(=O)C(C)C)CC1,7,-12,?,4,i
O=CN/N=C/c1c(O)ccc2ccccc12,-5,12,21µM*,-2,i
CCN(CC)c1ccc(-c2nc(-c3ccco3)no2)cc1[N+](=O)[O-],/,/,/,/,i
COC(=O)[C@]12C[C@H](CC(=O)N3CCCCC3)C(=O)N(Cc3ccc(Cl)cc3Cl)C1=C[C@H](C(C)C)O[C@@H]2C1CC1,/,/,/,/,i
CCc1c(C)sc(NC(=O)CC#N)c1C#N,6,-6,-1%,-3,10µM*
Cn1c(=O)n(Cc2ccc(Cl)cc2)c(=O)c2c1nc1n2CCN1Cc1ccco1,-7,4,26µM*,?,i
Cc1cc(C)cc(NC(=O)CSc2oc(-c3cccs3)nc2S(=O)(=O)c2ccc(Br)cc2)c1,/,/,/,/,i
CC(=O)c1c(C)[nH]c(C(=O)OC(C)C(=O)Nc2ccc(C)c(S(=O)(=O)N3CCOCC3)c2)c1C (configuration not stated),-8,6,-21%,-2,i
Cc1ccc(-c2nc(Nc3cccc(O)c3)c3ccccc3n2)cc1,-12,-18,21µM*,17,i
CC1CCN(S(=O)(=O)c2ccc3c(c2)c(=O)c(C(=O)NCc2ccco2)cn3C)CC1,-6,3,18µM*,6,i
O=C(CNCc1ccccc1Cl)Nc1cc(S(=O)(=O)N2CCOCC2)ccc1Cl,/,?,?,/,i
COc1ccc2c(c1)c1c(c(=O)n(-c3cccc(C)c3)c(=O)n1CC(=O)Nc1c(C)cc(C)cc1C)n2C,/,/,/,/,i
COc1cccc(-n2c(CN3CCN(c4ccc(C)cc4)C(C)C3)nc3ccc([N+](=O)[O-])cc3c2=O)c1 (configuration not stated),17,3,?,0,/
CCOC(=O)c1c(C)n(C)c2ccc(OCC(O)Cn3nc(C)cc3C)cc12 (configuration not stated),3,-12,21µM*,-2,i
COc1ccccc1NC(=O)CN1CCN(C2c3ccccc3-c3ccccc32)CC1,-6,-2,3.7µM*,27,i
COc1ccc(NC(=O)c2cnc[nH]2)cc1,/,/,/,/,i
COC(=O)c1sccc1S(=O)(=O)N(CC(=O)NCc1ccc(F)cc1)c1ccc(Cl)cc1,/,/,/,/,i
CCOC(=O)c1nc(Nc2ccc(N3CCC(C)CC3)cc2)c2ccccc2n1,-3,-1,5.8µM*,20,i
COc1ccc(-n2c(C)nc3c(cnn3-c3ccc(Cl)cc3)c2=O)cc1,5,12,18µM*,5,i
COc1ccc(CCNc2nc(N3CCCCC3)nc(N3CCCCC3)n2)cc1OC,-9,20,21µM*,24,i
COc1cc2ccccc2cc1C(=O)NNC(=O)c1ccccc1O,3,/,26µM*,9,/
O=C(COC(=O)c1cc([N+](=O)[O-])ccc1N1CCOCC1)Nc1cccc(F)c1,-9,36,21µM*,25,i
Cn1ncc([N+](=O)[O-])c1C(=O)Nc1cccc2ccccc12,-5,14,-14%,7,i
CC(=O)N(CCc1ccccc1C)Cc1cc2cc(C)ccc2[nH]c1=O,-26,-14,-14%,?,i
Oc1cccc(-c2nc3ccccc3s2)c1,15,-25,?,-2,i
COc1ccc2c3n([n+]([O-])c2c1)CCN=C3c1ccc(C)cc1,?,-90*,?,-2,i
Cc1nc(N2CCN(S(=O)(=O)c3ccccc3C#N)CC2)c2c(-c3cccs3)csc2n1,12,3,18µM*,1,i
O=C(Nc1ccc(Cl)cc1)c1cc(S(=O)(=O)N2CCOCC2)cs1,-17,-4,15µM*,?,i

# Source: PubChem (National Center for Advancing Translational Sciences (NCATS))
